Screening results: PubChem, National Center for Advancing Translational Sciences (NCATS)
Only some compounds are listed: those with a hit (about 7.3% of all), similar ones and a draw of the others.
FLuc modulator – inhibits or activates purified firefly luciferase, miR-21 counter-screen; P08659; purified FLuc, Km substrates, luminescence inhibition; Potency, µM (doses to about 57.5 µM), actives largely listed as inhibitors; 360,000 compounds, 6.9% hits; AID 588342; also: nearly all actives have a fitted effect of over 55% in size
Target sequence (P08659 whole entry, looked up): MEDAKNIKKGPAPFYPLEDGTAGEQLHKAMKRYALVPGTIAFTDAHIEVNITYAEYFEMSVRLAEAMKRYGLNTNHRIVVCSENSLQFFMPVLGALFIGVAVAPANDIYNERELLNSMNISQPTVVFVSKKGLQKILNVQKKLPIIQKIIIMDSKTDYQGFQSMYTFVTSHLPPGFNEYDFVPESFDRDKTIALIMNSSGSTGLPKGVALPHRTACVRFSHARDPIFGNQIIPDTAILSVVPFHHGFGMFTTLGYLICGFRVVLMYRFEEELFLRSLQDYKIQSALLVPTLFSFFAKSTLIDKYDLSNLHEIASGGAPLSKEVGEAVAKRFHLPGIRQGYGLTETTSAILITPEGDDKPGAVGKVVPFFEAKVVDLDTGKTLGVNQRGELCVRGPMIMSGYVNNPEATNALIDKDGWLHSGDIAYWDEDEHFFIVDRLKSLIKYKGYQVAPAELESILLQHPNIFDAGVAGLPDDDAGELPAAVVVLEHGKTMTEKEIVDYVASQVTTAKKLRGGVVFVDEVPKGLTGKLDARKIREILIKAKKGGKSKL
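Purified P. pyralis luciferase (10nM final) with 10uM D-luciferin and 10uM ATP (Km levels) in 50mM Tris acetate pH 7.5, 10mM Mg acetate, 0.01% Tween-20, 0.05% BSA; qHTS 6-point titration, ~60 µM downward; luminescence read.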
Luc counter – counter-screen: inhibitors of Kinase-Glo firefly luciferase; Q27757; Kinase-Glo luciferase, ATP luminescence, 8 min; Potency, µM (series often up to 38.3 µM), most hits filed as inhibitors; 200,000 compounds, 0.28% hits; also: nearly all actives have a fitted effect of over 60% in size
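Compounds were added to a substrate mix at pH 7.2 (50 mM imidazole, 10 uM ATP, within the enzyme's linear range), followed by Kinase-Glo detection reagent; luminescence was measured after 8 minutes at ambient temperature.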
Rab9 promoter act – activators of Rab9 promoter. Huh7 Rab9 promoter-luciferase reporter, luminescence, 24 h. Potency, µM (series often up to 9.22 µM), hits mostly activators. 320,000 compounds, 2.8% hits; also: nearly all actives have a fitted effect of over 60% in size
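Rab9 promoter-driven luciferase in stably transfected Huh7 cells; 1500 cells/well rested 2 h, exposed to compound in DMSO for 24 h at 37 °C, 5% CO2. Luminescence read 10 min after adding luciferase reagent at ambient temperature.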
ELG1 genotox – inducers of genotoxicity in HEK293T ELG1-luciferase cells. 330,000 compounds, 1.3% hits. HEK293T ELG1-luciferase reporter, luminescence, 16 h. Potency, µM (series often up to 46 µM), hits mostly activators. AID 504466; also: nearly all actives have a fitted effect of over 60% in size
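DMSO vehicle served as control against compound-treated ELG1-luciferase HEK293T cells; exposure lasted 16 hr at 37 °C and 5% CO2, followed by ONE-Glo luminescence detection after 30 min.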
SMN2 splice enh – increases expression of the SMN2 splice variant; 210,000 compounds, 2.8% hits; HEK293 SMN2-luciferase splicing reporter, luminescence, 30-36 h; Potency, µM (series often up to 46.1 µM), hits mostly activators; AID 1458; also: nearly all actives have a fitted effect of over 55% in size
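HEK293 cells carry an SMN2 minigene-luciferase reporter in which exon 7 inclusion puts luciferase in frame. Cells were seeded at 2000 cells/well, attached for 10-12 hours, then exposed to compounds for 30-36 hours at 37C before ONE-Glo luminescence.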
NPC1 prom act – NPC1 promoter activation; AID 485313; Potency, µM (series often up to 9.22 µM), usual class: activators; 320,000 compounds, 2.4% hits; Huh7 NPC1 promoter luciferase reporter, 24 h; also: nearly all actives have a fitted effect of over 60% in size
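Cells: Huh7 expressing luciferase under the NPC1 promoter, 1500/well. Seeded 2 h, compound added, incubated 24 h at 37 °C. Luciferase reagent, 10 min ambient, then luminescence.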
A number is an active result; – = inactive; ? = inconclusive; · = no result given; [ ] = remark or other dose. Calls follow the shape of the dose curve; as a rule, active = well fitted curve in the direction sought with a large enough effect; inconclusive = small, poorly fitted or top-dose-only effect, or another doubt; inactive = no such curve, though single readings can be large; an effect the other way counts as inactive or inconclusive.

SMILES	FLuc modulator	Luc counter	Rab9 promoter act	ELG1 genotox	SMN2 splice enh	NPC1 prom act
Brc1ccc(OCc2cn3ccccc3n2)cc1	2.69µM	–	0.631µM	?	10µM	1.58µM
Cc1ccc(C)c(N2CCN(C(=O)c3cc4c(=O)n(Cc5ccco5)ccc4nc3C)CC2)c1	–	·	·	·	·	·
COc1cccc(NC(=O)Nc2cc(-c3cn4cccnc4n3)ccc2C)c1	–	·	·	·	–	·
N[C@H](Cc1ccc(O)c(O)c1)C(=O)O	·	–	·	·	–	·
COc1ccc(NC(=O)Cn2c(SCc3ccc(C)cc3)nc3cccnc32)c(OC)c1	1.9µM	·	·	·	·	·
CCN(CC)c1ccc(/C=N/NC(=O)c2ccc([N+](=O)[O-])cc2)cc1	–	·	–	–	·	–
O=C(NC1CCCCC1)c1cc(-c2ccc(O)cc2)on1	?	·	3.2µM	?	·	2.5µM
COc1cc(/C=N/N(c2ccccc2)c2ccccc2)ccc1O	19µM	·	–	–	·	–
CCCCNc1nc(Oc2ccc(=O)n(-c3ccccc3)n2)nc(N(CC)CC)n1	–	·	·	·	–	·
COC(=O)[C@@H]1C(O)[C@@H](C(=O)OC)[C@H](C)N(C)[C@@H]1C (stereo partly specified)	·	–[7.66 µM]	·	·	–[9.22 µM]	·
CN(C)c1ccc(-c2cc(NCc3ccccc3)ncn2)cc1	·	–	·	·	0.794µM	·
Cn1c(SCC(=O)c2ccccc2)nnc1-c1cccc(N)c1	23.9µM	–	?	?	–	–
COc1cc(C2CC(=O)Nc3c2c(C)nn3-c2nncc(-c3ccccc3)n2)cc(OC)c1OC (stereo unspecified)	–	·	·	·	·	·
Cc1cc(NC(=O)CN(C)S(=O)(=O)c2ccc3c(c2)CCC(=O)N3)ccc1Br	?	·	·	·	–	·
CC(C)C[C@@H](C=O)NC(=O)[C@H](CC(C)C)NC(=O)[C@H](CC(C)C)NC(=O)OCc1ccccc1	·	·	·	·	–	·
CCCS(=O)(=O)N1CCC(C(=O)NC2CCC(C)CC2)CC1 (stereo unspecified)	–	·	3.98µM	?	·	?
CC(=O)CSc1ncnc2c1cnn2-c1ccccc1	7.6µM	–	1.1µM	?	11µM	1.3µM
CC(C)(C)NC(=O)C(=O)N/N=C/c1cccs1	15µM	–	1.8µM	?	?	?
Cc1ccc(C(=O)Nc2nnc(-c3ccco3)o2)cc1	13µM	–	4µM	?	13µM	3.5µM
COCC(=O)Nc1nc(-c2ccc(-c3ccccc3)cc2)cs1	?	·	0.79µM	–	·	2.2µM
COc1ccc(/C=N\Nc2ccccn2)c(OC)c1	3.38µM	·	?	?	·	?
O=C(Nc1ccccc1N1CCOCC1)c1ccc2ccccc2n1	7.57µM	–	–	–	–	–
O=C(CC(SCCO)c1ccc(F)cc1)c1ccco1 (stereo unspecified)	?	–	–	–	–	–
COC(=O)N/N=C/c1cccc(OC(=O)c2ccc3c(c2)OCO3)c1	17µM	·	–	–	·	–
CCOC(=O)CC1=C(C(=O)OCC)C(c2ccc(C)o2)C(C#N)=C(N)O1 (stereo unspecified)	–	–	–	–	–	–
SMILES	FLuc modulator	Luc counter	Rab9 promoter act	ELG1 genotox	SMN2 splice enh	NPC1 prom act
Cn1cccc1/C=C1\CCC/C(=C\c2cccn2C)C1=O	6µM	–	0.89µM	1.8µM	?	1.3µM
O=C1C=C(Nc2ccccc2)C(=O)c2ccccc21	3.4µM	–	1µM	–	13µM	1.8µM
O=C(Nc1cccc(Cl)c1)Nc1sccc1-c1nc2ccccc2s1	13µM	·	–	–	·	–
CCC1Oc2ccc(C)cc2N(CC(=O)NCCc2ccccc2)C1=O (stereo unspecified)	–	·	·	·	·	·
CC1CCc2c(sc(NC(=O)c3ccco3)c2C(=O)O)C1 (stereo unspecified)	7.6µM	·	–	–	·	?
CN1CCN(C(=O)c2c(NC(=O)c3ccco3)sc3c2CCC(C(C)(C)C)C3)CC1 (stereo unspecified)	–	–	–	–	–	–
C=C(C)COc1ccc(-c2nc(N)ncc2Oc2ccccc2OC)c(O)c1	21µM	–	–	–	–	–
C=CCNC(=O)c1c(Br)cnn1-c1ccc(C)cc1	19µM	·	2.5µM	?	·	2.5µM
COc1cc2c(cc1NC(=O)COc1cc(C)ccc1C)oc1ccccc12	–	·	·	·	–	·
O=C(c1ccc2oc(CCCc3ccccc3)nc2c1)N1CCCCC1CO (stereo unspecified)	24µM	·	6.3µM	?	·	4.5µM
CCN(CC)c1ccc(/C=N/NC(=O)c2c[nH]c3ccccc23)cc1	11µM	–	–	–	–	–
CN1CCC[C@@H]1c1cccnc1.O=C(O)c1ccccc1O.O=C([OH2+])c1ccccc1O.O=C([OH2+])c1ccccc1O.[Mn]	·	–[7.66 µM]	·	·	–[9.22 µM]	·
COc1ccc(-c2cc(=O)n(-c3ccc([N+](=O)[O-])cc3)[nH]2)cc1	21µM	–	–	–	–	–
N/C(=N\O)c1ccc(NC(=O)c2cccs2)cc1	17µM	?	3.5µM	?	–	?
Cn1c2cc([N+](=O)[O-])sc2c2cnn(Cc3ccccc3F)c(=O)c21	?	·	–	·	·	–
CCOc1ncccc1C(=O)OCC(=O)c1cccs1	?	–	–	–	–	–
COC(=O)c1cc(OC)c(OC)cc1NC(=S)Nc1cccc(Cl)c1	–	–	–	–	–	–
COc1ccccc1Nc1nc(-c2sc(N)nc2C)cs1	?	·	–	–	·	–
COc1ccc(C(=O)Nc2ccccc2C(N)=O)cc1	–[2.3 µM]	?	2µM	?	32µM	3.2µM
COc1ccc(C(=O)O/N=C(\C)c2cnccn2)cc1	11µM	–	–	–	–	–
O=C(NCc1ccc(Cl)cc1)C1CCN(S(=O)(=O)Cc2ccccc2)CC1	–	·	·	·	·	·
CCn1c(=O)c2cc(C(=O)NCCCN3CCN(c4ccc(F)cc4)CC3)sc2c2ccccc21	–	·	·	·	–	·
COc1ccc(OC)c(S(=O)(=O)N2CCC(c3ccncc3)CC2)c1	–	·	·	·	·	·
O=C(CSc1nnc(-c2ccccc2)o1)Nc1ccccc1F	–	–	0.0032µM	?	0.79µM	–
COc1ccc(-c2nc(Cn3c(SCc4ccccc4F)nc4ccncc43)c(C)o2)cc1	–	–	–	?	–	–
SMILES	FLuc modulator	Luc counter	Rab9 promoter act	ELG1 genotox	SMN2 splice enh	NPC1 prom act
CCc1ccc(NC(=O)c2[nH]c(C)c(C(C)=O)c2C)cc1	12µM	·	1.6µM	?	·	1.6µM
CSC(C(=O)c1cc2ccccc2o1)c1ccccc1 (stereo unspecified)	?	·	3.16µM	–	·	?
Cc1cccc(N2CCN(C(=O)C3CCN(S(=O)(=O)c4cn(C)cn4)CC3)CC2)c1C	–	·	·	·	·	·
c1ccc(C2CSc3ccccc3N2)cc1 (stereo unspecified)	21µM	·	–	?	·	?
Cc1ccc(NC(=O)Nc2ncccc2C)cc1	7.6µM	–	2µM	–	10µM	2.8µM
Cc1cc(=O)n(Cc2ccc(F)cc2Cl)c2c1c(C)nn2C	–	·	·	·	·	·
COc1cc([N+](=O)[O-])ccc1N1C(=O)C2C3C=CC(C4CC34)C2C1=O (stereo unspecified)	13µM	–	–	–	–	–
COc1ccccc1Cn1c(C2CC(=O)N(c3ccccc3OC)C2)nc2ccccc21 (stereo unspecified)	–	·	·	·	·	·
